Laboratory results taken from the supplement of paper PMC7695840.
Counter-ions that a name gives are not always drawn.

Experiments:
[1] = tested on: Staphylococcus aureus MW2 delta-mecA (mecA-); test: normalized GFP fluorescence (growth of mecA- strain) (fraction of control range); higher = more growth of mecA- strain; details: compound concentration: 150 uM; cefoxitin: subinhibitory; fluorescent label: GFP
Method in brief: (§1)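 A 1:1 mix of pre-induced S. aureus MW2 cells, DsRed-labeled with the gene and GFP-labeled without it, was grown in LB with a daily-set subinhibitory antibiotic dose on 150 μM compound (1.5% DMSO) in 1536-well plates, single replicate. Growth lasted 20 h at 37 °C, 90% humidity, without shaking, and DsRed (540/590) and GFP (485/520) were then read. Channels were scaled per plate to single-strain control medians, and plates with high untreated ratios and rows with DsRed/GFP >10 were removed.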

[2] = tested on: Staphylococcus aureus MW2 (mecA+); test: normalized DsRed fluorescence (growth of mecA+ strain) (fraction of control range); higher = more growth of mecA+ strain; details: compound concentration: 150 uM; cefoxitin: subinhibitory; fluorescent label: DsRed
Method in brief: as §1

SMILES | normalized GFP fluorescence [1] | normalized DsRed fluorescence [2]
CCN[C@H]1C[C@H](C)S(=O)(=O)c2sc(S(N)(=O)=O)cc21 [Dorzolamide HCL] | 0.422 | 0.697
NC(=O)c1cc[n+](CC2=C(C(=O)O)N3C(=O)[C@@H](NC(=O)[C@@H](c4ccccc4)S(=O)(=O)[O-])[C@H]3SC2)cc1 | 0.172 | 1.03
S=c1[nH]cnc2nc[nH]c12 | 0.195 | 0.762
CC(C)Oc1ccc2c(=O)c(-c3ccccc3)coc2c1 [Ipriflavone] | 0.362 | 0.57
COc1ccc2[nH]c([S+]([O-])Cc3ncc(C)c(OC)c3C)nc2c1 (centres undefined) | 0.481 | 1.2
C[C@@H](c1ncncc1F)[C@](O)(Cn1cncn1)c1ccc(F)cc1F | 0.309 | 0.766
Cc1cc(C(C)(C)C)cc(C)c1CC1=NCCN1 | 0.345 | 0.52
CS(=O)(=O)CCNCc1ccc(-c2ccc3ncnc(Nc4ccc(OCc5cccc(F)c5)c(Cl)c4)c3c2)o1 [Lapatinib Ditosylate (Tykerb)] | -0.0239 | 1.52
CCCCCC(=O)O[C@]1(C(C)=O)CC[C@H]2[C@@H]3CCC4=CC(=O)CC[C@]4(C)[C@H]3CC[C@@]21C | 0.34 | 0.39
CCCc1nc(C)c2c(O)nc(-c3cc(S(=O)(=O)N4CCN(CC)CC4)ccc3OCC)nn12 | 0.68 | 0.461
C[C@H]1C[C@H]2[C@@H]3CCC4=CC(=O)C=C[C@]4(C)[C@@]3(F)[C@@H](O)C[C@]2(C)[C@@]1(O)C(=O)CO [Betamethasone (Celestone)] | 0.0397 | 1.3
CC(N/C(=N\C#N)Nc1ccncc1)C(C)(C)C (centres undefined) | 0.124 | 1.44
CCN(C(=O)c1c(O)c2c(Cl)cccc2n(C)c1=O)c1ccccc1 | 0.0925 | 0.805
CC(=O)NCCCS(=O)(=O)O | 0.628 | 0.742
Cc1ncc([N+](=O)[O-])n1CC(C)O (centres undefined) [Secnidazole (Flagentyl)] | 0.266 | 0.482
CC(C)CN(C[C@@H](O)[C@H](Cc1ccccc1)NC(=O)O[C@H]1CCOC1)S(=O)(=O)c1ccc(N)cc1 [Amprenavir (Agenerase)] | 0.174 | 0.506
CN/C(=N\CCSCc1nc[nH]c1C)NC#N | 0.567 | 1.05
CCCc1cc(C(N)=S)ccn1 [Protionamide (Prothionamide)] | 0.749 | 0.698
N#C[C@@H]1CCCN1C(=O)CNC12CC3CC(CC(O)(C3)C1)C2 [Vildagliptin (LAF-237)] | 0.68 | 0.519

SMILES | normalized GFP fluorescence [1] | normalized DsRed fluorescence [2]
CCOc1cc([C@@H](CS(C)(=O)=O)N2C(=O)c3cccc(NC(C)=O)c3C2=O)ccc1OC | 0.254 | 0.579
COc1ccc(CCN(C)CCCC(C#N)(c2ccc(OC)c(OC)c2)C(C)C)cc1OC (centres undefined) | 0.734 | 0.717
CCN1CCCC(OC(=O)C(c2ccccc2)c2ccccc2)C1 (centres undefined) | 0.427 | 0.501
Cc1cn([C@H]2C[C@H](N=[N+]=[N-])[C@@H](CO)O2)c(=O)[nH]c1=O | 0.317 | 0.887
Oc1cccc(O)c1 | 0.565 | 0.516
CC(=O)N(O)CCCCCNC(=O)CCC(=O)N(O)CCCCCNC(=O)CCC(=O)N(O)CCCCCN | 0.272 | 1.26
OCCN1C[C@H](O)[C@@H](O)[C@H](O)[C@H]1CO | 0.514 | 0.724
NC12CC3CC(CC(C3)C1)C2 | 0.453 | 0.794
O=C1N=C(O)NC1(c1ccccc1)c1ccccc1 | 0.309 | 1.06
CC(=O)Oc1cc2c(s1)CCN(C(C(=O)C1CC1)c1ccccc1F)C2 (centres undefined) [Prasugrel (Effient)] | 0.226 | 0.841
CN(C)CCCN1c2ccccc2CCc2ccccc21 | 0.0133 | 1.83
COC(=O)C1=C(C)NC(C)=C(C(=O)OCCN2CCN(C(c3ccccc3)c3ccccc3)CC2)C1c1cccc([N+](=O)[O-])c1 (centres undefined) | 0.002 | 0.944
C#C[C@]1(OC(C)=O)CC[C@H]2[C@@H]3CCC4=C[C@@H](OC(C)=O)CC[C@@H]4[C@H]3CC[C@@]21C | 0.192 | 0.568
CCOC(=O)C1=C[C@@H](OC(CC)CC)[C@H](NC(C)=O)[C@@H](N)C1 | 0.257 | 0.588
CC(C)(C)NC[C@H](O)COc1nsnc1N1CCOCC1 | 0.208 | 0.811
CCCCNc1cc(C(=O)O)cc(S(N)(=O)=O)c1Oc1ccccc1 | 0.446 | 0.877
CN1Cc2c(N)cccc2C(c2ccccc2)C1 (centres undefined) | 0.359 | 0.781
NCC[C@H](O)C(=O)N[C@@H]1C[C@H](N)[C@@H](O[C@H]2O[C@H](CN)[C@@H](O)[C@H](O)[C@H]2O)[C@H](O)[C@H]1O[C@H]1O[C@H](CO)[C@@H](O)[C@H](N)[C@H]1O [Amikacin hydrate] | 0.412 | 0.639
